Sampled rows, rich in hits. Any-hit rate of the full collection: about 9.4%.
SMN2 splice enh = qHTS Assay for Enhancers of SMN2 Splice Variant Expression | Potency, µM (highest dose often 46.1 µM), for the others: at the top dose activity change, positive = activation, actives largely listed as activators | HEK293 SMN2-luciferase splicing reporter, luminescence, 30-36 h | AID 1458, 2008 | actives 2.8% (n = 210,000); note: % of control where 0% means no effect; nearly all actives have a fitted effect of over 55% in size
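HEK293 cells carry an SMN2 minigene-luciferase reporter in which exon 7 inclusion puts luciferase in frame. Cells were seeded at 2000 cells/well, attached for 10-12 hours, then exposed to compounds for 30-36 hours at 37C before ONE-Glo luminescence.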
ELG1 genotox = qHTS screen for small molecules that induce genotoxicity in human embryonic kidney (HEK293T) cells expressing luciferase-tagged ELG1; Potency, µM (titrated, usually from 46 µM), for inactives: top-dose activity change, positive = activation, actives largely listed as activators; actives 1.3% (n = 330,000); AID 504466, 2011; HEK293T ELG1-luciferase reporter, luminescence, 16 h; note: % of control where 0% means no effect; nearly all actives have a fitted effect of over 60% in size
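DMSO vehicle served as control against compound-treated ELG1-luciferase HEK293T cells; exposure lasted 16 hr at 37 °C and 5% CO2, followed by ONE-Glo luminescence detection after 30 min.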
Rab9 promoter act = qHTS Assay for Rab9 Promoter Activators; actives 2.8% (n = 320,000); Huh7 Rab9 promoter-luciferase reporter, luminescence, 24 h; Potency, µM (highest dose often 9.22 µM), for the others: at the highest dose activation, negative = inhibition, most hits filed as activators; note: % of control where 0% means no effect; nearly all actives have a fitted effect of over 60% in size
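Huh7 reporter line, Rab9 promoter upstream of luciferase. Compound exposure 24 h at 37 °C in reduced-serum medium with 10% FBS. Read-out: luminescence.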
NPC1 prom act = qHTS Assay for NPC1 Promoter Activators | actives 2.4% (n = 320,000) | AID 485313, 2010 | Huh7 NPC1 promoter luciferase reporter, 24 h | Potency, µM (series often up to 9.22 µM), inactives show at the highest dose activation, actives largely listed as activators; note: % of control where 0% means no effect; nearly all actives have a fitted effect of over 60% in size
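Huh7 cells stably carrying NPC1 promoter–luciferase, plated in Opti-MEM with 10% FBS for 2 h, were exposed to compound in DMSO for 24 h at 37 °C; luciferase reagent was added for 10 min and luminescence read.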
ELG1 DNA repair = qHTS screen for small molecules that inhibit ELG1-dependent DNA repair in human embryonic kidney (HEK293T) cells expressing luciferase-tagged ELG1. HEK293T ELG1-luciferase reporter, luminescence, 16 h; DNA damage induced by 5-fluorouridine. Potency, µM (titrated, usually from 46.1 µM), without a hit: at the highest dose activity change, negative = inhibition, actives largely listed as inhibitors. actives 2.3% (n = 330,000); note: % is set by controls: 0 for no effect and ±100 for the full control effect; nearly all actives have a fitted effect of over 55% in size
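In this reporter screen, reduction of luminescence relative to DMSO vehicle indicated activity. Compounds and 5-fluorouridine were added together to 2,000 cells per well, incubated for 16 hr at 37 °C, then developed with ONE-Glo.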
FLuc modulator = qHTS profiling assay for firefly luciferase inhibitor/activator using purifed enzyme and Km concentrations of substrates (counterscreen for miR-21 project). Luciferin 4-monooxygenase (Photinus pyralis), P08659. purified FLuc, Km substrates, luminescence inhibition. Potency, µM (doses to about 57.5 µM), for inactives: top-dose activity change, negative = inhibition, hits mostly inhibitors. actives 6.9% (n = 360,000);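 note: plate controls were vehicle for no effect and reference inhibitor for full effect; nearly all actives have a fitted effect of over 55% in size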
Target sequence (P08659 whole entry, looked up): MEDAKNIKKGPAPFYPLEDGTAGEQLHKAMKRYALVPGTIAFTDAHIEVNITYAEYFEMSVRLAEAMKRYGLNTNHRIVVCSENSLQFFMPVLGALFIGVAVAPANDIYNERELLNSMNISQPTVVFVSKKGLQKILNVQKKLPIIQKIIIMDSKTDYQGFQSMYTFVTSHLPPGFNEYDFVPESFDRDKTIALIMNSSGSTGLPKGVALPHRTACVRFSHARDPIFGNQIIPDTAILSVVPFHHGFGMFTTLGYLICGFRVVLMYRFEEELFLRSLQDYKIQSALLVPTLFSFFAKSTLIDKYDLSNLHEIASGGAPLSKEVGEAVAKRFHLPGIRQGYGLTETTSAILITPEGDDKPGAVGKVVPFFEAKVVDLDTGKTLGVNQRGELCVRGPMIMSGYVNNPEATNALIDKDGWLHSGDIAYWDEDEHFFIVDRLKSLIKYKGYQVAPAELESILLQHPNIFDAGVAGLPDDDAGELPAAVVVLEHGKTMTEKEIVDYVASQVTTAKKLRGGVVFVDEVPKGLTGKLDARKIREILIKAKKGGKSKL
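Biochemical qHTS of compounds, final roughly 60 µM downward over six points, against 10 nM purified firefly luciferase using Km concentrations of substrates (10 uM D-luciferin, 10 uM ATP) in Tris acetate pH 7.5 buffer; luminescence output.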
* = called active by the depositor; u = inconclusive; x = no result given; [ ] = remark or other dose. Calls come from the whole dose curve; as a rule, active = well fitted curve in the direction sought with a large enough effect; inconclusive = small, poorly fitted or top-dose-only effect, or another doubt; inactive = no such curve, though single readings can be large; an effect the other way counts as inactive or inconclusive. Potency is the fitted concentration of half-maximal effect.

SMILES	SMN2 splice enh	ELG1 genotox	Rab9 promoter act	NPC1 prom act	ELG1 DNA repair	FLuc modulator
COc1ccc(NC(=O)C(C)Sc2cc(-c3ccccc3)nc(C)n2)cc1Cl (centres undefined)	x	x	x	x	x	0.8%
NC(=O)c1nc(-c2ccc(F)c(F)c2)nc2c1[nH]c(=O)n2-c1cccc(Cl)c1	4.6%	x	x	x	x	1.9%
Cc1ccc2ncccc2c1	14.2%	3.0%	-4.2%	13.7%	15.2%	-1.8%
CCOC(=O)c1cccc(NC(=O)N2Cc3ccccc3Oc3ncccc32)c1	-11.5%	x	x	x	x	3.0%
COc1cc(C(=O)NCC(c2ccc(N(C)C)cc2)N2CCc3ccccc32)cc(OC)c1OC (centres undefined)	x	x	x	x	x	-8.1%
C/C(=N\Nc1ccc(C(=O)O)cc1)c1ccc(S(=O)(=O)NCc2ccco2)cc1	x	10.2%	u	18.8%	u	16.9µM*
C=CCOC(=O)C(C#N)c1nc2ccccc2nc1N1CCN(c2ccccc2OC)CC1 (centres undefined)	-17.8%	-4.8%	-6.0%	-8.5%	13µM*	3.0%
COc1c(C)cc(C(=O)C2CCCN(C(=O)c3cccc(-n4cccn4)c3)C2)cc1C (centres undefined)	x	-9.9%	0.9%	-2.8%	23.1µM*	-17.2%
COc1ccc(Cl)cc1NC(=O)c1cc(S(=O)(=O)NC2CCCCCC2)ccc1F	x	x	x	x	x	-2.3%
CC(=O)c1c(C)[nH]c(C(=O)CN2CCN(S(=O)(=O)c3ccccc3F)CC2)c1C	x	-3.2%	x	x	11.6µM*	x
CCOC(=O)Cc1csc(NC(=O)Cc2cccs2)n1	x	6.6%	-5.5%	1.2%	19.5%	u
Cc1ccc(CN(C(=O)COc2ccc(C(C)C)cc2)C2CCS(=O)(=O)C2)o1 (centres undefined)	-30.7%	x	x	x	x	-6.7%
Cc1cc2nc(-c3cccc(NC(=O)CSc4ccc(Cl)cc4)c3)oc2cc1C	1.4%	x	x	x	x	1.9µM*
Cc1cc(Nc2ccccc2C)n2nc(Cc3ccc(Cl)cc3)nc2n1	11.0%	x	x	x	x	5.5%
Cc1nn2c(=O)cc(COC(=O)c3ccccc3NC(=O)c3cccs3)nc2s1	x	x	x	x	x	-1.1%
O=C(NCCC1=CCCCC1)c1cnccn1	11.2µM*	14.6µM*	3.16µM*	u	u	u
Oc1oc(-c2ccccc2)nc1C=NCc1ccccc1	9.3%	20.6µM*	25.5%	u	u	16.9µM*
O=C(Cc1cccs1)Nc1nc2ccccc2s1	16.5%	8.2%	3.16µM*	u	u	15.1µM*
Clc1ccc(N2CCN(/N=C/c3ccncc3)CC2)cc1	x	-8.8%	-5.0%	-3.7%	20.6µM*	-0.3%
CCOC(=O)C1CCCN(C(=O)c2ccc(C)c(NC(=O)c3nsc4ccccc34)c2)C1 (centres undefined)	x	x	x	x	x	-15.5%
CCC(C)NC(=O)c1ccccc1NC(=O)CN1C(=O)c2cccc3cccc1c23 (centres undefined)	2.1%	x	x	x	x	-0.6%
CCC(C(=O)NCCCN1CCN(C)CC1)n1nc(C)n2c(cc3occc32)c1=O (centres undefined)	x	4.4%	-2.8%	-2.0%	25.2%	-0.9%
COc1ccc(-c2c[n+](CC(=O)c3cccs3)c3n2CCC3)cc1	x	-11.5%	-3.1%	0.8%	23.1µM*	-0.1%
O=C(c1nn(-c2ccccc2)c(=O)c2ccccc12)N1CCN(c2ccccn2)CC1	-1.3%	-0.2%	-4.2%	0.3%	-19.4%	1.9%
Cc1cc(C)cc(NC(=O)C2CCC(CNS(=O)(=O)c3ccc4c(c3)C(C)(C)C(=O)N4C)CC2)c1 (centres undefined)	x	x	x	x	x	-19.2%
SMILES	SMN2 splice enh	ELG1 genotox	Rab9 promoter act	NPC1 prom act	ELG1 DNA repair	FLuc modulator
O=C(Nc1ccc(F)cc1)Nc1cccnc1	x	0.8%	4.3%	10.3%	15.9%	16.9µM*
CCOC(=O)c1c(C)c(-c2ccccc2)n(CC(=O)Nc2cccc(C)c2C)c1C	-7.3%	x	x	x	x	-7.6%
Cc1ccc(Nc2nc(COC(=O)COc3ccc(C=O)cc3)cs2)cc1	35.5µM*	u	u	u	u	2.69µM*
COc1ccc2nc(N3CCN(C(=O)C4COc5ccccc5O4)CC3)sc2c1 (centres undefined)	x	8.9%	2µM*	2.82µM*	u	6.01µM*
Cc1sc(=NC(=O)c2ccco2)n(C)c1-c1ccc(F)cc1	3.55µM*	u	2µM*	2.82µM*	u	2.39µM*
O=C(COc1ccccc1)Nc1nc2cc3c(cc2s1)OCCO3	x	u	5.4%	-0.2%	0.0%	-16.6%
CN1C(=O)/C(=N\OC(=O)c2cccc3ccccc23)c2ccccc21	-10.5%	5.4%	9.0%	1.5%	u	10.7µM*
Cc1ccc2nc(/C(C#N)=C/c3cccc(Br)c3)[nH]c2c1	-3.4%	x	x	x	x	u
O=C(/C=C/c1ccc2ccccc2n1)c1cc(Cl)ccc1O	x	11.3%	-2.0%	9.0%	u	4.78µM*
NCCNC[C@@H]1COC2(CCCCCCCCCCC2)O1	x	-0.1%	-16.3%	-5.9%	u	1.2%
COc1ccc(N2Cc3cccc(C(=O)Nc4ccc(C(C)C)cc4)c3C2=O)cc1	u	x	x	x	x	0.269µM*
COc1ccc(N2CCN(C(CNC(=O)C(=O)NCc3ccncc3)c3ccco3)CC2)cc1 (centres undefined)	-36.1%	-3.9%	-2.4%	-7.2%	u	-2.3%
COc1ccc(NC(=O)c2c(NCc3ccc(OC)c(OC)c3OC)sc3c2CCC3)c(OC)c1	x	x	x	x	x	-4.1%
Cc1cccc2sc(N3CCN(C(=O)C4COc5ccccc5O4)CC3)nc12 (centres undefined)	x	-2.7%	-4.8%	-0.2%	-6.7%	-1.4%
O=C(CN1C(=O)C(c2ccc(F)cc2)=NC12CCCCCC2)Nc1ccccc1Cl	-16.6%	x	x	x	x	3.7%
NC(=O)c1c(NC(=O)c2cccc(N3C(=O)CCC3=O)c2)sc2c1CCCCC2	x	15.1%	u	29.8%	u	0.953µM*
COc1ccc(CN2CCN(S(=O)(=O)c3ccc(F)cc3)CC2)cc1OC	-32.3%	-1.9%	10.2%	1.6%	13µM*	1.2%
CCCCNc1nc(C)nc2c1nc(-c1ccccc1)n2CC1CCCN1CC (centres undefined)	-9.0%	x	x	x	x	x
COc1ccccc1NC(=O)COC(=O)c1ccc(S(=O)(=O)NCc2ccco2)cc1	-13.7%	-1.7%	-2.1%	-2.0%	u	12µM*
CCN(CC)C(=O)C1=CC(c2ccc3c(c2)OCO3)=NS(=O)(=O)N1C	x	x	x	x	x	-11.3%

High-throughput results: PubChem, National Center for Advancing Translational Sciences (NCATS)
